About 14,000 (4.5%) of roughly 310,000 compounds showed an effect of 50% or more. Effects have a minus sign here. The sample holds strong results, similar compounds and a random draw of the others, so the mix is not that of the screen.
Target: human ether-à-go-go-related gene (hERG) potassium channel (human, UniProt Q12809)
Assay: primary screen, population patch clamp on CHO cells stably expressing hERG; higher = less effect of the substance
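Further: peak tail current of the secondary pulse compared with the same well before compound.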

Sequence of human ether-à-go-go-related gene (hERG) potassium channel (Q12809 whole entry, looked up): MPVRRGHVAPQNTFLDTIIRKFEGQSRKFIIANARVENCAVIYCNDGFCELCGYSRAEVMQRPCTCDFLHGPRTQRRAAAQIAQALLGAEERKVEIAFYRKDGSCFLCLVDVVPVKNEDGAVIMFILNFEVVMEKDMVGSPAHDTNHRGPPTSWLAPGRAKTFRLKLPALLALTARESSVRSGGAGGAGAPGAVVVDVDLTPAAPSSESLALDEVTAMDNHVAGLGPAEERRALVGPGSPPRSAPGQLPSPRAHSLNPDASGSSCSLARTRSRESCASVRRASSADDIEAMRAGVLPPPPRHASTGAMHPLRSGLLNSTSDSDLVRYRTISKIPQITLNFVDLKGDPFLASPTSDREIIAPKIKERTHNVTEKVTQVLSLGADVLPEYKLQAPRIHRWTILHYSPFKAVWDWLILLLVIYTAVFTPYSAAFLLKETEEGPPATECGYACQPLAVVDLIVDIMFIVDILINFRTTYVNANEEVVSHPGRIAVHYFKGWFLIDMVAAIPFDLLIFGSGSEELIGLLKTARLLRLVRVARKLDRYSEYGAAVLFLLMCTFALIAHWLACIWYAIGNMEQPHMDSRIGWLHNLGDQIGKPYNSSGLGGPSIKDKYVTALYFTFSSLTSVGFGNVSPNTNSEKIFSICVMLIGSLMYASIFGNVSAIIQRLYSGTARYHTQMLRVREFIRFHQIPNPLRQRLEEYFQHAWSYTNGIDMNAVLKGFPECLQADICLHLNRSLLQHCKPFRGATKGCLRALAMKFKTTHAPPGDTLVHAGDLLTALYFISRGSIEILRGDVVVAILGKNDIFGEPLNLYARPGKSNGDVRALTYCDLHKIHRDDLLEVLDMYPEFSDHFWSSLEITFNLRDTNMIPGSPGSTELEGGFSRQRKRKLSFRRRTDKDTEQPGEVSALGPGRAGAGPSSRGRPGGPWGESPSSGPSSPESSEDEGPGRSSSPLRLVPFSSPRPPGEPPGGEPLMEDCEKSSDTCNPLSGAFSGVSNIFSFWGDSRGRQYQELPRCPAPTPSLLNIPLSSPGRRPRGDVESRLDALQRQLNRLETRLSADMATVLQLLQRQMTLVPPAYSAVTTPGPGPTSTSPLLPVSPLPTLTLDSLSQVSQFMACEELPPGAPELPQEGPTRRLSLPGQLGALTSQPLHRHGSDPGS

Compound | hERG current change (%, negative = inhibition) at 10uM
O=C(Nc1ccncc1)c1cc2ccccc2cc1O | 5.89%
Cc1ccc(C(=O)OCC(=O)NNC(=O)COc2ccc(Cl)cc2)c(O)c1 | -2.08%
O=C(CNC(=O)c1sc2ccccc2c1Cl)NC1CC1 | 3.65%
COc1cccc(CNC(=O)C2CCN(S(=O)(=O)N3CCC(C)CC3)CC2)c1 | -3.44%
COc1cccc(NC(=O)CN(C)C(=O)CC(NC(=O)c2ccccc2Cl)c2ccccc2)c1 (centres unmarked) | -49.7%
Cc1cc(NC(=O)/C=C/c2cccc(Cl)c2)n(-c2nc3ccccc3[nH]2)n1 | -1.83%
CN(C)CCN(C(=O)c1ccc(S(=O)(=O)N(C)c2ccccc2)cc1)c1nc2ccc(Cl)cc2s1.Cl | -13%
CCN(CC)S(=O)(=O)c1ccc(NC(=O)COC(=O)c2ccc(NC(=O)CC#N)cc2)cc1 | 20.5%
O=C(c1ccco1)N1CCN(CC(=O)N2CCCc3c2c(=O)oc2ccc(O)cc32)CC1 | -5.14%
O=C(NCCN1CCN(C(=O)c2cc3ccccc3oc2=O)CC1)c1cc2ccccc2oc1=O | -15.9%
CCOC(=O)C1CCCN(C(=O)c2cccc(S(=O)(=O)N3CCOCC3)c2)C1 (centres unmarked) | 15.6%
O=C(Nc1ccc(F)cc1)c1ccc(S(=O)(=O)N2CCOCC2)o1 | -13.1%
Br.CCS(=O)CCSC(=N)N (centres unmarked) | 19.2%
O=C(CN1CCN(Cc2ccccc2)CC1)Nc1ccccc1 | -26.9%
O=C(c1ccccc1)N1CCN(c2ccc(N3CCOCC3)nn2)CC1 | -1.73%
O=C(NCCN1CCCCC1)Nc1ccccc1 | -23.2%
OC(CNCCc1ccc(Cl)cc1)COc1cc(Cl)ccc1Cl (centres unmarked) | -56.6%
Cc1ccc(NC(=O)[C@@H]2CCCN2S(=O)(=O)c2ccccc2C(F)(F)F)cc1S(=O)(=O)N1CCOCC1 | -21.4%
CCOC(=O)C1(CCc2ccccc2)CCN(CC(O)CO)CC1 (centres unmarked) | -40.3%
O=C(Nc1ccc(CN2CCCCC2)cc1)Nc1ccccc1Cl | -59%
CC(C)c1ccc(N2C(=NC(=O)C3CCCO3)SC3CS(=O)(=O)CC32)cc1 (centres unmarked) | -9.87%
COc1ccc(CNS(=O)(=O)c2cc(-c3cc(C)no3)ccc2OC)cc1OC | 2.57%
COc1ccc(N(CC(=O)NCc2ccc(Cl)cc2)S(=O)(=O)c2c(C)n[nH]c2C)cc1 | -57.4%
O=C(NCCCN1CCOCC1)c1ccccc1N1C(=O)[C@@H]2Cc3c([nH]c4ccccc34)C(c3ccc(F)cc3)N2C1=O (some centres unmarked) | -68%
COc1ccc(C(=O)C2CCCN(Cc3ccc(NC(C)=O)cc3)C2)cc1OC (centres unmarked) | -21.1%

Compound | hERG current change (%, negative = inhibition) at 10uM
COC(=O)c1nc(N)sc1-c1ccc(OC)cc1 | 10.3%
CN(C)CCCN(C(=O)COc1ccccc1)c1nc2ccc(F)cc2s1.Cl | -68%
O=C(c1cc(COc2cccc(C(F)(F)F)c2)on1)N1CCC(c2ccccc2)CC1 | 6.79%
O=C(Nc1cccnc1)c1ccc(Cl)c(Cl)c1 | 10.3%
CC(=O)c1cccc(CN2CCN(Cc3ccccc3)C(CCO)C2)c1 (centres unmarked) | -1.84%
CCOC(=O)n1c(=O)n(C)c2ccc(Br)cc21 | -7.75%
CCOC(=O)C1(Cc2ccccc2C(F)(F)F)CCN(CC(O)CO)CC1 (centres unmarked) | -3.71%
Cc1ccccc1NC(=S)N(CCN1CCOCC1)Cc1ccccc1F | 30.1%
CCOCCCN(C)C1CCN(C(=O)c2oc3ccccc3c2NC(=O)COc2cccc(C)c2)CC1 | -82.2%
CC(C)C[C@H]1CN=C(Nc2ccccc2)N1CCC1CCCCC1 | -61.5%
CCOc1ccc(-n2ccnc2SCC(=O)Nc2nnc(CC)s2)cc1 | -11.9%
Cc1ccc(/C=C/C(=O)NC2CCS(=O)(=O)C2)cc1 (centres unmarked) | 20.6%
CCN(CC)CCNC(=O)c1cc(S(=O)(=O)N2CCc3ccccc32)cn1C | -66.1%
CC(C)(C)OC(=O)N1CCC(c2cc(=O)n3[nH]cc(C(=O)Nc4ccc(F)c(Cl)c4)c3n2)CC1 | 6.92%
COc1ccc(Cn2nnnc2CN2CCN(c3ccc(OC)cc3)CC2)cc1 | -3.66%
CN(C)CC(C)(C)CNC(C(=O)Nc1ccc(Cl)cc1C(F)(F)F)c1ccccc1 (centres unmarked) | -76.9%
CCn1c(SCC(=O)Nc2ccc(C)cc2)nc2nc3c(cc2c1=O)CCCC3 | -43.6%
COc1ccc(F)cc1C(=O)C1CCCN(Cc2c(C)n(C)n(-c3ccccc3)c2=O)C1 (centres unmarked) | -11.5%
CC(C)(C)c1ccc(OC(=O)c2ccc3snnc3c2)cc1 | 20.4%
COc1cc2c(cc1OC)C(=S)NC1(CCCC1)C2 | 9.36%
C#Cc1ccc([C@@H]2C=C(C(=O)N3CCN(Cc4ccccc4)CC3)O[C@H](OCCCCO)C2)cc1 | -56%
CCOc1ccc(NC(=O)C(=O)NCC2CCCN2CC)cc1 (centres unmarked) | -16.4%
Cc1ccc(-n2c(=O)c(C#N)cc3c(=O)n4cccc(C)c4nc32)cc1 | 1.03%
Cc1n[nH]c(C)c1S(=O)(=O)NCCc1ccc(Cl)cc1 | 5%
COc1ccccc1-c1ccc(Nc2ccc(C(=O)N3CCOCC3)cc2)nn1 | -20.1%

— PMC4336329 (PLoS ONE, 2015)
